Key:
Test in all cases: relative induction of RFP reporter vs primary effector (background-corrected); higher = stronger activation of the biosensor
Settings in all cases: inducer concentration 5 mM; 6 h; Cupriavidus necator H16; minimal medium + 0.4% gluconate
[1] = test system: AcoR/P_H16_RS19445 acetoin biosensor (pEH052)
Protocol: (§1)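 C. necator H16 strains, each carrying one of 21 transcription factor/inducible promoter–mRFP biosensor plasmids, were grown in minimal medium in 96-well plates (robotic platform). Each was exposed to 46 structurally or metabolically related compounds at 5 mM at 30 °C. OD-normalised RFP fluorescence was read 6 h later and expressed as relative induction (%) = 100 × (FL compound − FL uninduced)/(FL primary inducer − FL uninduced); mean of n=4.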

[2] = test system: AraC/P_araBAD L-arabinose biosensor (pEH176)
Protocol: as §1

[3] = test system: BenM/P_H16_RS09790 benzoate biosensor (pEH148)
Protocol: as §1

[4] = test system: FdsR/P_H16_RS03165 formate biosensor (pEH134)
Protocol: as §1

[5] = test system: GabR/P_H16_RS23655 GABA biosensor (pEH256)
Protocol: as §1

[6] = test system: HpdR/P_H16_RS18295 3-hydroxypropanoate biosensor (pEH010)
Protocol: as §1

[7] = test system: KynR/P_H16_RS14030 L-kynurenine biosensor (pEH136)
Protocol: as §1

[8] = test system: NahR/P_H16_RS08125 salicylate biosensor (pEH042)
Protocol: as §1

[9] = test system: OapR/P_H16_RS01330 beta-alanine biosensor (pEH147)
Protocol: as §1

[10] = test system: PcaQ/P_H16_RS30145 3,4-dihydroxybenzoate biosensor (pEH161)
Protocol: as §1

[11] = test system: PhgR/P_H16_RS05530 phenylglyoxylate biosensor (pEH155)
Protocol: as §1

[12] = test system: PhhR/P_H16_RS18365 L-phenylalanine biosensor (pEH137)
Protocol: as §1

[13] = test system: SauR/P_H16_RS13695 sulfonatoacetate biosensor (pEH157)
Protocol: as §1

[14] = test system: TtdR/P_H16_RS10665 tartrate biosensor (pEH083)
Protocol: as §1

[15] = test system: XdhR/P_H16_RS05055 xanthine biosensor (pEH154)
Protocol: as §1

[16] = test system: heterologous inducible system pEH002 (rhamnose/acrylate/cumate/itaconate set)
Protocol: as §1

[17] = test system: heterologous inducible system pEH020 (rhamnose/acrylate/cumate/itaconate set)
Protocol: as §1

[18] = test system: heterologous inducible system pEH040 (rhamnose/acrylate/cumate/itaconate set)
Protocol: as §1

[19] = test system: heterologous inducible system pEH086 (rhamnose/acrylate/cumate/itaconate set)
Protocol: as §1

[20] = test system: BadR/P_H16_RS27200 cyclohexanecarboxylate biosensor (pEH159)
Protocol: as §1
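Note: RFP excited at 585 nm with emission read at 620 nm, culture medium blanks subtracted from fluorescence and absorbance prior to normalisation.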

| SMILES | relative induction of RFP reporter [1] | relative induction of RFP reporter [2] | relative induction of RFP reporter [3] | relative induction of RFP reporter [4] | relative induction of RFP reporter [5] | relative induction of RFP reporter [6] | relative induction of RFP reporter [7] | relative induction of RFP reporter [8] | relative induction of RFP reporter [9] | relative induction of RFP reporter [10] | relative induction of RFP reporter [11] | relative induction of RFP reporter [12] | relative induction of RFP reporter [13] | relative induction of RFP reporter [14] | relative induction of RFP reporter [15] | relative induction of RFP reporter [16] | relative induction of RFP reporter [17] | relative induction of RFP reporter [18] | relative induction of RFP reporter [19] | relative induction of RFP reporter [20] |
| --- | --- | --- | --- | --- | --- | --- | --- | --- | --- | --- | --- | --- | --- | --- | --- | --- | --- | --- | --- | --- |
| Oc1ccc(O)cc1 [hydroquinone] | 4.27% | 0.188% | 0.0575% | 11.3% | 8.11% | 1.65% | 1.53% | 0.108% | 0.00669% | 0.229% | 1.56% | 2.24% | 0.207% | 1.2% | 0.708% | 0.0465% | -0.0999% | 2.73% | 0.735% |  |
| O=C(O)/C=C\C=C/C(=O)O [cis,cis-muconate] | -0.277% | -0.0203% | -0.00774% | 0.498% | -1.92% | 0.114% | 0.571% | 0.022% | 0.13% | -0.0137% | -0.341% | -0.13% | -0.0287% | 0.125% | -0.143% | -0.00409% | 0.263% | 0.756% | 0.0837% |  |
| O=C(O)C(O)c1ccccc1 (stereo unspecified) [mandelic acid] | 4.07% | 0.0229% | 0.175% | 1.81% | 1.32% | 0.0419% | -0.345% | -0.000243% | 0.364% | 0.0192% | -0.332% | -0.406% | 0.0426% | -0.395% | -0.0998% | 0.0137% | 0.769% | 1.17% | 0.563% |  |
| O=C(O)C1=CCCCC1 [cyclohexene-1-carboxylate] | 2.55% | -0.0101% | 156% | -3.7% | -1.27% | -0.493% | 0.423% | -0.00892% | 1.03% | -0.0381% | -0.121% | -0.244% | 0.0222% | 0.391% | 0.161% | 0.0231% | 0.24% | 1.34% | 0.551% | 80.5% |
| O=c1cc[nH]c(=O)[nH]1 [uracil] | -0.264% | -0.0292% | -0.0102% | 2.09% | 0.468% | 0.292% | 1.02% | 0.0235% | 0.971% | -0.0843% | -0.376% | 0.347% | -0.0169% | -0.0341% | 0.952% | 0.0212% | 0.742% | -0.00512% | 0.875% |  |
| O=S(=O)(O)CCO [isethionate] | -1.41% | -0.00384% | -0.0202% | -5.83% | -2.12% | -0.0757% | 0.0938% | 0.0152% | -0.424% | 6.61% | -0.518% | -0.0754% | 1.56% | 2.47% | -0.627% | 0.0178% | -1.34% | -1.22% | -0.0664% |  |
| O=C(O)c1c(O)cccc1O [2,6-dihydroxybenzoate] | 2.22% | 0.019% | 0.0383% | -4.96% | 1.87% | 0.277% | 0.406% | 8.29% | 0.369% | 0.0449% | -0.403% | 0.0318% | 0.0103% | -0.411% | 0.89% | 0.00673% | 2.01% | 0.428% | 0.26% |  |
| OC[C@@H](O)[C@@H](O)[C@H](O)[C@H](O)CO [D-mannitol] | 4.32% | -0.00626% | 0.00493% | -0.914% | -0.506% | -0.0887% | 0.488% | 0.0228% | -0.205% | 0.0552% | -0.267% | 0.344% | 0.0255% | 0.195% | -0.267% | -0.000622% | -0.0264% | 0.166% | 0.0103% |  |
| O=C(O)CNC(=O)c1ccccc1 [N-benzoylglycine] | -2.37% | -0.0115% | 21.2% | 40.1% | -0.301% | -0.376% | 0.0257% | 0.0182% | -1.12% | -0.215% | -0.146% | -0.604% | -0.018% | -0.285% | -0.852% | -0.00397% | -2.44% | -1.84% | -0.117% |  |
| O=C(O)C(O)C(=O)O [tartronic acid] | 0.914% | -0.0176% | 0.0119% | -1.37% | -0.481% | 0.0561% | 0.115% | 0.00865% | 0.0759% | -0.0557% | -0.449% | -0.338% | 0.0532% | 0.714% | -0.218% | 0.00666% | -0.0821% | 0.945% | 0.0674% |  |
| CC(N)CC(=O)O (stereo unspecified) [3-aminobutanoate] | 0.0935% | -0.0347% | 0.00428% | -2.98% | -1.28% | -0.191% | -0.097% | 0.00216% | 57.8% | 0.0297% | 0.0503% | -0.0355% | -0.0365% | 0.625% | 0.412% | 0.0041% | -0.315% | 0.21% | 0.139% |  |
| NCC(O)C(=O)O (stereo unspecified) [3-amino-2-hydroxypropanoate] | -0.589% | 0.017% | -0.00343% | -6.17% | -1.08% | -0.132% | -0.0139% | 0.0227% | 33.2% | -0.0272% | -0.304% | -0.491% | 0.0914% | 0.315% | -0.317% | 0.0153% | -1.25% | 0.821% | 0.238% |  |
| Cn1cnc2c1c(=O)[nH]c(=O)n2C [theobromine] | 0.603% | 0.0327% | 0.0104% | 3.33% | -2.07% | 0.0941% | 1.51% | 0.0192% | 0.977% | -0.0479% | 0.316% | 1.05% | -0.00533% | 0.646% | 0.45% | 0.0324% | -0.957% | 0.453% | 0.597% |  |
| O=C(O)C1=C[C@@H](O)[C@@H](O)[C@H](O)C1 [shikimate] | 0.0178% | -0.00161% | -0.000316% | -2.48% | -0.317% | 1.03% | -0.0973% | 0.00146% | 0.246% | 2.49% | -0.587% | 0.165% | 0.0792% | -0.0735% | -0.446% | -0.00769% | -0.782% | -0.0558% | 0.188% |  |
| O=c1[nH]cnc2nc[nH]c12 [hypoxanthine] | -1.99% | 0.0138% | -0.0181% | -4.61% | -0.0294% | 0.126% | -0.263% | 0.0182% | 1.08% | -0.186% | 0.109% | -0.204% | 0.0689% | 0.797% | 166% | 0.00894% | -1.8% | -0.718% | 0.0665% |  |
